For this assay, the system named is LXRb:RXRa (NR concentration 270 nM, RXRa partner concentration 90 nM). Briefly: PBM binding z-score (relative to random genomic background probes); higher = stronger binding; sequences stand for … in GC…GCGATTGACAGCGTAGAATGAAGG
Here is the method: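 Protein-binding microarray (Agilent 4x180K custom design, double-stranded 60-nt probes: 5' GC cap, 34-nt variable region, 24-nt constant primer region; full probe sequence given). Purified or IVT nuclear receptor:RXRα heterodimers (3:1 NR:RXRα, mostly 270:90 nM) or homodimers were incubated for 1 h in PBS with 2% milk and no ligand, then detected with Alexa488 antibodies. Fluorescence from o1-orientation probes (~5 replicates averaged) was converted to z-scores against 500 random hg19 background probes. Variable regions are seed direct-repeat (DR0–DR5) sites, all their single-nucleotide variants and half-site ablations.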
Sequence CGTCCAAGGTCGAAGGTCAGTGAAGAGATGACGG had a PBM binding z-score of 2.62.

With CGTTCAAGGTCAAAGGTCAGTGAAGAGATGACGG, the PBM binding z-score came to 6.76.

On to CGTCCAAGGTCAGCGGGTCAGTGAAAGCGACGTG, for which the PBM binding z-score is 3.11. As for TTGCCAAGGTGAAAGGTCGTTGATGCACGCCTTG, the figure is 2.63; as for TACCCTAGGTCATTGGGCCAGTATAGTACGCATC, 4.07. On to CGAACTAGGTCAAGGGACAGTGAAAGGCGACGTA, for which the PBM binding z-score was determined as 1.33. For AGTCAAAGTTCAGGACGAGGTAACGTTAAGCACG the value was 1.77; for CGTCCGAGGTCAAGGTCAGTGAAAGAGACTCGAA, 5.26; for AGAATGAGGTTAAGTTCAGGGAAACAGAATACAT, 2.78. As for CAAACTAGGTCAAGGTCTAAGTCGGTTTGTGCCA, the PBM binding z-score came to 1.6. Turning to CCGAGTTGGTCAAGGTCACACACGCTATAGGTAC, the PBM binding z-score was 3.66. For CAAACTAGTTCAAGAGGTCAAAGTCCGCTTCCCG the value was 5.37; for CCAGACAGGTGAGAAGGTAACTCAGCCTCGATTA, 0.609; for TCTAGTTGGTCACGGAGGTCACAAACGACGGGTA, 3.15. For CGTCAAAGGTCAGCAGGTCAGTGAAAGCGACGTG the value was 4.97; for CGTACAAGGTCAAAGGTCAGTGAAGAGATGACGG, 6.66; for TATACAAGGTCAAAGGCCAGAGTACGAATGTCGA, 5.46. Sequence CGAACAAGGTCACCAGGACAGTGAAGAGGTTGGA showed a PBM binding z-score of 4.28. AGAACGAGGTCACGCTGAGTTGATAGCAGAGTAG gave a PBM binding z-score of 5.24. For TCTTGTAGGTCAATAGAGGTTAAGAAAGTGCGCT the value was 5.11. As for AGCGAAAGGTCGAGGTGAGTATAGAGAAAGGGAA, the figure is 2.7; as for AGAATGAGGTCATACGTAGATCAGGGAAGAAAGT, 5; as for TAGCCTAGGTCATGGGCCAGTGTACCACGCGAAC, 2.46. Take TTACCAAGGTGAACGGTCGTTGATGCACGCCTTG: the PBM binding z-score amounted to 0.334. As for TGTCAACGTTCAAAGGTAACGTAAGTATCCACAC, the figure is 0.759; as for TGTCAATGTTCAAAGGTAACGTAAGTATCCACAC, 0.772; as for ATCGAAAGGTCCAAGGTGAGTATACCCACCCGAA, 0.126. For CCTTAAGGGTCACGAGGTTATAGCACGACGAGCG the value was 5.38; for TCTCGGAGGACACCAAAGGTCAGAGCTCGACATC, 3.46; for ACTTAAGGGTCAACGAGGTTATAGCACGCGTATA, 5.33. For GGAACGAGGTCAAAGTTGATAGCATCTGTCGACG the value was 5.45; for CCTTACGGGTCACTCCAGGTTATATCATCGGAGT, 5.38. In the case of TCTCGGAGGAAACGAAAGGTCAGAGCTCGACATC, the PBM binding z-score stood at 3.1. As for GCTAGTTGGTCAGTAAAATGTCACACACCGGTCG, the figure is -0.14; as for CGAACGAGGTCATGAGTTGATAGCAAATGCCGAT, 4.51.

AGTCAAAGTGCATCTAGGTAACGTAAGATATGCT gave a PBM binding z-score of 0.11.

TATAAAGGGTCAAAGGCCAGAGTACGAATGTCGA returned a PBM binding z-score of 5.24.

In the case of TATACAGGGTCAAAGGCCAAAGTACGAATGTCGA, the PBM binding z-score is 5.4.

Take CAAACTAGGTCACAAAAGGTCAAAGTCGAATGAC: the PBM binding z-score was found to be 7.76. As for CGAACAAGGTCATCCAGGACAGTGAATACATTGA, the PBM binding z-score turned out to be 4.67.

For the origin of these results see the supplement of paper PMC6555819.
